Data: PubChem BioAssay AID1159580 (chemical genetic matrix, 2015)
The campaign covered roughly 5,500 compounds. About 2,000 (36%) were called active. About 18% were inconclusive and are not listed. No stated cut-off is given here; in the data, active means normalized growth mostly below about 0.91 (no sharp cut-off); inconclusive means no clear call, values can overlap the other calls; inactive means mostly above about 0.92. The list shows a part of the results.

Assay: chemical genetic growth profiling, strain panel (AID 1159580);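 further: tested at 20 µM; growth read once vehicle control cultures reached saturation at 30 °C; 1 = growth at the plate median or of vehicle wells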
Conditions: S. cerevisiae deletion strains, growth OD

Measured: normalized growth

CC(=O)c1ccc(O)c(CC=C(C)C)c1
active: locus YGL253W, strain hxk2, stronger effect = lower value 0.884 | locus YGR252W, strain gcn5, stronger effect = lower value 0.749 | locus YKR001C, strain vps1, stronger effect = lower value 0.808 | locus YLR221C, strain rsa3, stronger effect = lower value 0.905 | locus YNL248C, strain rpa49, stronger effect = lower value 0.871 | locus YOR270C, strain vph1, stronger effect = lower value 0.737
inactive: locus YAL021C, strain ccr4, stronger effect = lower value 1 | locus YAL026C, strain drs2, stronger effect = lower value 0.952 | locus YAL030W, strain snc1, stronger effect = lower value 0.972 | locus YBL061C, strain skt5, stronger effect = lower value 0.956 | locus YBR009C, strain hhf1, stronger effect = lower value 0.933 | locus YBR021W, strain FUR4, stronger effect = lower value 0.954 | locus YBR023C, strain chs3, stronger effect = lower value 0.964 | locus YBR171W, strain sec66, stronger effect = lower value 0.949 | locus YBR229C, strain ROT2, stronger effect = lower value 0.983 | locus YBR231C, strain swc5, stronger effect = lower value 0.929 | locus YBR279W, strain paf1, stronger effect = lower value 0.977 | locus YCL011C, strain gbp2, stronger effect = lower value 0.959 | locus YCL016C, strain dcc1, stronger effect = lower value 0.999 | locus YCL029C, strain bik1, stronger effect = lower value 0.967 | locus YCL061C, strain MRC1, stronger effect = lower value 0.965 | locus YCL069W, strain vba3, stronger effect = lower value 0.971 | locus YCR088W, strain abp1, stronger effect = lower value 0.968 | locus YDL005C, strain med2, stronger effect = lower value 0.952 | locus YDL035C, strain GPR1, stronger effect = lower value 0.956 | locus YDL040C, strain nat1, stronger effect = lower value 0.97 | locus YDL074C, strain BRE1, stronger effect = lower value 0.867 | locus YDL101C, strain DUN1, stronger effect = lower value 0.963 | locus YDL134C, strain PPH21, stronger effect = lower value 0.984 | locus YDL185W, strain tfp1, stronger effect = lower value 0.922 | locus YDL192W, strain arf1, stronger effect = lower value 0.942 | locus YDR001C, strain nth1, stronger effect = lower value 0.966 | locus YDR069C, strain doa4, stronger effect = lower value 0.951 | locus YDR101C, strain arx1, stronger effect = lower value 0.968 | locus YDR137W, strain rgp1, stronger effect = lower value 0.983 | locus YDR159W, strain sac3, stronger effect = lower value 0.896 | locus YDR162C, strain NBP2, stronger effect = lower value 0.963 | locus YDR195W, strain ref2 0.975 | locus YDR297W, strain sur2, stronger effect = lower value 0.933 | locus YDR318W, strain mcm21, stronger effect = lower value 0.958 | locus YDR334W, strain swr1, stronger effect = lower value 0.966 | locus YDR335W, strain msn5, stronger effect = lower value 0.994 | locus YDR388W, stronger effect = lower value 0.967 | locus YDR392W, strain spt3, stronger effect = lower value 0.929 | locus YDR502C, strain sam2, stronger effect = lower value 0.938 | locus YEL003W, strain gim4, stronger effect = lower value 0.928 | locus YEL037C, strain rad23, stronger effect = lower value 0.964 | locus YEL061C, strain CIN8 (second series), stronger effect = lower value 0.965 | locus YEL061C, strain CIN8, stronger effect = lower value 0.982 | locus YER015W, strain faa2, stronger effect = lower value 0.971 | locus YER016W, strain bim1, stronger effect = lower value 0.975 | locus YER110C, stronger effect = lower value 0.965 | locus YER111C, strain swi4, stronger effect = lower value 0.974 | locus YER155C, strain BEM2 (second series), stronger effect = lower value 0.958 | locus YER155C, strain BEM2, stronger effect = lower value 0.986 | locus YER167W, strain BCK2, stronger effect = lower value 0.904 | locus YFR010W, strain ubp6, stronger effect = lower value 0.952 | locus YGL078C, strain dbp3, stronger effect = lower value 0.961 | locus YGL086W, strain mad1, stronger effect = lower value 0.972 | locus YGL167C, strain pmr1, stronger effect = lower value 0.962 | locus YGL173C, strain kem1, stronger effect = lower value 0.949 | locus YGL227W, strain vid30, stronger effect = lower value 0.961 | locus YGL240W, strain doc1, stronger effect = lower value 0.894 | locus YGL248W, strain PDE1, stronger effect = lower value 0.961 | locus YGR078C, strain PAC10, stronger effect = lower value 0.936 | locus YGR135W, strain pre9, stronger effect = lower value 0.934 | locus YGR229C, strain SMI1, stronger effect = lower value 0.84 | locus YHR013C, strain ard1, stronger effect = lower value 0.991 | locus YHR027C, strain rpn1, stronger effect = lower value 0.971 | locus YHR030C, strain SLT2, stronger effect = lower value 0.976 | locus YHR079C, strain IRE1 (second series), stronger effect = lower value 0.959 | locus YHR094C, strain hxt1, stronger effect = lower value 0.967 | locus YHR129C, strain ARP1, stronger effect = lower value 0.967 | locus YHR142W, strain chs7, stronger effect = lower value 0.926 | locus YHR200W, strain rpn10, stronger effect = lower value 0.971 | locus YIL066C, strain RNR3, stronger effect = lower value 0.945 | locus YIL073C, strain SPO22, stronger effect = lower value 0.955 | locus YIR030C, strain dcg1, stronger effect = lower value 0.965 | locus YJL092W, strain hpr5, stronger effect = lower value 0.97 | locus YJL095W, strain BCK1 (second series), stronger effect = lower value 0.964 | locus YJL095W, strain BCK1, stronger effect = lower value 0.956 | locus YJL115W, strain asf1, stronger effect = lower value 0.975 | locus YJL129C, strain trk1, stronger effect = lower value 0.946 | locus YJL134W, strain LCB3, stronger effect = lower value 0.974 | locus YJL154C, strain vps35, stronger effect = lower value 0.966 | locus YJL164C, strain tpk1, stronger effect = lower value 0.973 | locus YJL166W, strain qcr8, stronger effect = lower value 0.936 | locus YJL168C, strain set2, stronger effect = lower value 0.99 | locus YJL187C, strain SWE1 (second series), stronger effect = lower value 0.953 | locus YJL187C, strain SWE1, stronger effect = lower value 0.961 | locus YJR043C, strain POL32, stronger effect = lower value 0.876 | locus YJR075W, strain HOC1, stronger effect = lower value 0.947 | locus YKL009W, strain mrt4, stronger effect = lower value 0.939 | locus YKL068W, stronger effect = lower value 0.957 | locus YKL085W, strain MDH1 (second series), stronger effect = lower value 0.951 | locus YKL085W, strain MDH1, stronger effect = lower value 0.951 | locus YKL160W, strain elf1, stronger effect = lower value 0.982 | locus YKR026C, strain gcn3, stronger effect = lower value 0.962 | locus YKR091W, strain srl3, stronger effect = lower value 0.969 | locus YLL001W, strain dnm1, stronger effect = lower value 0.945 | locus YLL026W, stronger effect = lower value 0.973 | locus YLL041C, strain sdh2, stronger effect = lower value 0.965 | locus YLR027C, strain aat2, stronger effect = lower value 0.951 | locus YLR039C, strain RIC1, stronger effect = lower value 0.688 | locus YLR058C, strain SHM2, stronger effect = lower value 0.977 | locus YLR102C, strain apc9, stronger effect = lower value 0.969 | locus YLR258W, strain gsy2, stronger effect = lower value 0.963 | locus YLR262C, strain YPT6 (second series), stronger effect = lower value 0.968 | locus YLR262C, strain YPT6, stronger effect = lower value 0.801 | locus YLR268W, strain sec22, stronger effect = lower value 0.959 | locus YLR320W, strain mms22, stronger effect = lower value 0.933 | locus YLR330W, strain CHS5, stronger effect = lower value 0.974 | locus YLR342W, strain FKS1 (second series), stronger effect = lower value 0.95 | locus YLR342W, strain FKS1, stronger effect = lower value 0.963 | locus YLR357W, strain rsc2, stronger effect = lower value 0.967 | locus YLR370C, strain arc18, stronger effect = lower value 0.965 | locus YLR371W, strain rom2, stronger effect = lower value 0.978 | locus YLR384C, strain iki3, stronger effect = lower value 0.961 | locus YLR418C, strain cdc73, stronger effect = lower value 0.872 | locus YML016C, strain PPZ1, stronger effect = lower value 0.982 | locus YML032C, strain rad52, stronger effect = lower value 0.967 | locus YML120C, strain ndi1, stronger effect = lower value 0.966 | locus YML124C, strain tub3, stronger effect = lower value 0.96 | locus YMR058W, strain fet3, stronger effect = lower value 0.963 | locus YMR078C, strain ctf18, stronger effect = lower value 0.951 | locus YMR125W, strain sto1, stronger effect = lower value 1 | locus YMR129W, stronger effect = lower value 0.969 | locus YMR205C, strain PFK2, stronger effect = lower value 0.981 | locus YMR223W, strain ubp8, stronger effect = lower value 0.932 | locus YMR231W, strain pep5, stronger effect = lower value 0.972 | locus YMR263W, strain SAP30, stronger effect = lower value 0.949 | locus YMR307W, strain GAS1, stronger effect = lower value 0.923 | locus YNL067W, strain RPL9B, stronger effect = lower value 0.953 | locus YNL071W, strain lat1, stronger effect = lower value 0.957 | locus YNL153C, strain GIM3, stronger effect = lower value 0.969 | locus YNL209W, strain ssb2, stronger effect = lower value 0.997 | locus YNL233W, strain BNI4, stronger effect = lower value 0.929 | locus YNL250W, strain rad50, stronger effect = lower value 0.967 | locus YNL271C, strain bni1, stronger effect = lower value 0.957 | locus YNL298W, strain CLA4, stronger effect = lower value 0.977 | locus YNL307C, strain MCK1, stronger effect = lower value 0.952 | locus YNL322C, strain KRE1 (second series), stronger effect = lower value 0.959 | locus YNR049C, strain mso1, stronger effect = lower value 0.968 | locus YNR052C, strain pop2, stronger effect = lower value 0.983 | locus YOL006C, strain TOP1, stronger effect = lower value 0.587 | locus YOL012C, strain htz1 1.06 | locus YOL147C, strain pex11, stronger effect = lower value 0.977 | locus YOR001W, strain rrp6, stronger effect = lower value 0.922 | locus YOR061W, strain CKA2, stronger effect = lower value 0.989 | locus YOR069W, strain VPS5, stronger effect = lower value 0.981 | locus YOR070C, strain gyp1, stronger effect = lower value 0.979 | locus YOR080W, strain dia2, stronger effect = lower value 0.951 | locus YOR083W, strain WHI5, stronger effect = lower value 0.979 | locus YOR106W, strain vam3, stronger effect = lower value 0.938 | locus YOR136W, strain idh2, stronger effect = lower value 0.972 | locus YOR144C, strain elg1, stronger effect = lower value 0.979 | locus YOR184W, strain ser1, stronger effect = lower value 0.96 | locus YOR265W, strain rbl2, stronger effect = lower value 0.964 | locus YOR290C, strain snf2, stronger effect = lower value 0.976 | locus YOR316C, strain cot1, stronger effect = lower value 0.969 | locus YPL051W, strain arl3, stronger effect = lower value 0.916 | locus YPL078C, strain atp4, stronger effect = lower value 0.959 | locus YPL106C, strain sse1, stronger effect = lower value 0.969 | locus YPL240C, strain hsp82, stronger effect = lower value 0.979 | locus YPR119W, strain clb2, stronger effect = lower value 0.961 | locus YPR141C, strain kar3, stronger effect = lower value 0.964 | locus YPR163C, strain tif3, stronger effect = lower value 0.948 | locus YPR167C, strain met16, stronger effect = lower value 0.969 | strain wtn01, stronger effect = lower value 0.957
